From PubChem BioAssay AID1159580 (chemical genetic matrix, 2015)
About 2,000 (36%) of roughly 5,500 compounds were called active. About 18% were inconclusive and are not listed. Rule as the data show it: active = normalized growth mostly below about 0.91 (no sharp cut-off); inconclusive = no clear call, values can overlap the other calls; inactive = mostly above about 0.92. The list shows a part of the results.

Test: chemical genetic growth profiling, strain panel (AID 1159580);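 also: tested at 20 µM; growth read once vehicle control cultures reached saturation at 30 °C; 1 = growth at the plate median or of vehicle wells; lower values mean less growth of the strain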
Conditions: growth OD
[1] = S. cerevisiae deletion strains, locus YAL013W, strain DEP1, hits give low values
[2] = S. cerevisiae deletion strains, locus YJR075W, strain HOC1, hits give low values
[3] = S. cerevisiae deletion strains, locus YMR307W, strain GAS1, hits give low values
[4] = S. cerevisiae deletion strains, locus YNL322C, strain KRE1, hits give low values
[5] = S. cerevisiae deletion strains, locus YPL055C, strain LGE1, hits give low values
[6] = S. cerevisiae deletion strains, locus YPL241C, strain CIN2, hits give low values

Measured: normalized growth

COc1ccccc1CC(=O)NC1CCN(Cc2ccccc2)CC1
inactive: [1] 1.01 | S. cerevisiae deletion strains, locus YBR229C, strain ROT2, hits give low values 1 | S. cerevisiae deletion strains, locus YDL101C, strain DUN1, hits give low values 1.01 | S. cerevisiae deletion strains, locus YDL134C, strain PPH21, hits give low values 1.02 | S. cerevisiae deletion strains, locus YDR150W, strain NUM1, hits give low values 0.993 | S. cerevisiae deletion strains, locus YEL061C, strain CIN8, hits give low values 1.02 | S. cerevisiae deletion strains, locus YGR078C, strain PAC10, hits give low values 1.01 | S. cerevisiae deletion strains, locus YGR229C, strain SMI1, hits give low values 1.02 | S. cerevisiae deletion strains, locus YHR030C, strain SLT2, hits give low values 0.943 | S. cerevisiae deletion strains, locus YHR087W, strain rtc3, hits give low values 0.998 | S. cerevisiae deletion strains, locus YJR043C, strain POL32, hits give low values 1.01 | [2] 1.02 | S. cerevisiae deletion strains, locus YKL190W, strain CNB1, hits give low values 1.01 | S. cerevisiae deletion strains, locus YLR039C, strain RIC1, hits give low values 0.947 | S. cerevisiae deletion strains, locus YLR058C, strain SHM2 (second series), hits give low values 1.01 | S. cerevisiae deletion strains, locus YLR085C, strain ARP6, hits give low values 1.04 | S. cerevisiae deletion strains, locus YLR262C, strain YPT6, hits give low values 0.826 | S. cerevisiae deletion strains, locus YML094W, strain GIM5, hits give low values 0.991 | S. cerevisiae deletion strains, locus YMR219W, strain ESC1, hits give low values 1.01 | S. cerevisiae deletion strains, locus YMR263W, strain SAP30, hits give low values 1.02 | [3] 1.11 | S. cerevisiae deletion strains, locus YNL153C, strain GIM3, hits give low values 1.01 | S. cerevisiae deletion strains, locus YNL298W, strain CLA4 (second series), hits give low values 1.04 | [4] 1 | S. cerevisiae deletion strains, locus YNR030W, strain Alg12, hits give low values 1.02 | S. cerevisiae deletion strains, locus YOL006C, strain TOP1, hits give low values 0.947 | [5] 1.01 | [6] 1.13 | S. cerevisiae deletion strains, locus YPR135W, strain CTF4, hits give low values 1.07 | S. cerevisiae strains, strain wild type, hits give low values 1.02

CC(C)Oc1cccnc1N(C)C1CCN(Cc2ccccc2)CC1
inactive: [1] 1.02 | S. cerevisiae deletion strains, locus YAL040C, strain CLN3, hits give low values 0.983 | S. cerevisiae deletion strains, locus YCL061C, strain MRC1 (second series), hits give low values 1 | S. cerevisiae deletion strains, locus YDR363W, strain ESC2, hits give low values 1 | S. cerevisiae deletion strains, locus YER002W, strain NOP16, hits give low values 0.967 | [2] 1.01 | [3] 1.03 | S. cerevisiae deletion strains, locus YNL128W, strain TEP1, hits give low values 1.01 | S. cerevisiae deletion strains, locus YNL175C, strain NOP13, hits give low values 0.991 | S. cerevisiae deletion strains, locus YNL197C, strain WHI3, hits give low values 0.991 | S. cerevisiae deletion strains, locus YNL224C, strain SQS1, hits give low values 1 | [4] 1.01 | S. cerevisiae deletion strains, locus YOR083W, strain WHI5 (second series), hits give low values 0.976 | [5] 1 | [6] 1.01
